Experimental data reported in PubChem BioAssay AID1508600 (Functional Genomics Laboratory (NCATS/FGL), 2020).
Out of some 53,000 sequences screened, about 3,700 (7%) were called active. Many of the other results were omitted from the sample, so actives are more common in it than they were. A number with no mark means an inactive call.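 How the source made its calls: active means gene knockdowns whose robust z-score for IL-1 alpha signal is at least 2 or at most -2, so actives lie on both sides; inactive means the rest.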

Test: Components of the Cytosolic LPS Sensing Pathway: Gene Identification via Genome-wide siRNA Screen;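 further: robust z of the log signal after scaling to non-targeting control siRNA wells of the plate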
Conditions: RAW264.7 macrophages, IL-1a HTRF, actives lie on both sides, screened at 100 nM (by protocol), cells primed 5 h with Pam3CSK4 first
Summary of the method: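 Supernatant IL-1a by HTRF from RAW264.7 cells primed with Pam3CSK4 (5 hours) and transfected with LipidA (24 hour) after 48h siRNA knockdown at 100 nM; cell viability checked with CellTiter-Glo.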

Sequence	z-score
GGUGGCUCUCCAAGUUCUATT against Uchl4	-0.279
GGGAGAUGUUGUCAGGGUCTT against Rnasel	-0.476
GGAAGAUAAAUCACAAUCATT against Cdc37l1	0.051
GGUUGGCACAACUGUGUACTT against Cr2	-0.0754
GGAAGUAGAGAUCUCCUUATT against Btn1a1	0.96
GGUAAAAAGUACAAGUGGGTT against Slc17a5	-0.909
CCGCCUAAAUGACUUGACATT against Fbxw14	-1.1
GGAGAAUAUGUCGUCAUGATT against Gabra3	-1.09
GCCACUAUUGAAGCUUGCCTT against Olfr1209	1.32
GCGGCUACGUGUUUGACUATT against Csnk1g2	-0.735
GGAGGAUGGAGUCAUAUAUTT against Gm773	-0.41
GGAAACUACAAAUUUGGCATT against Krtap6-2	0.195
GGUCAACGUAAAUUGUUCATT against Plppr5	2.94 (active)
GGCUGAAAAACUCAAUUAUTT against Boll	-0.813
GGCAUGACAUGUAGAUGGCTT against Aldh3b3	2.17 (active)
GCUAAUCGGAUGCUGAAGCTT against Psmb7	0.71
GGGACUGGCAGAUCUUAUCTT against Gtpbp3	0.817
GGCACAGUUCUGGAAGAUGTT against Qtrt1	-1.02
GGAAGACUUGAGAAAUCACTT against Coro1c	1.24
GGAGAAACCAGGAUCUAUUTT against Rnf14	2.22 (active)
GGAGACUACUUUGUGUUUUTT against Ermp1	0.933
GGACCAGCUUUUCAACAUUTT against F8	0.141
GCAGGGUACUGGCUAAAUATT against Cd40	2.93 (active)

Sequence	z-score
GGGUUUCCUUAUGAGAAAGTT against Mien1	-0.606
GGAUAUUUCAGUUGGCGGGTT against Lama2	-0.158
GCCUCUACUUUACCAAGUUTT against Olfr883	0.523
GGCGAGUUCCAGAUUCUUCTT against Car3	1.69
GAAAAACUGCUGUUUUGGATT against Ly6g6d	1.87
CGACAUCCCAAUAAACAAGTT against Lcn3	-1.1
GGGAUUUUUGAAACUGAAGTT against Glod4	-2.78 (active)
CGCAGGACAUUUGGUUUUGTT against Ssxb2	2.88 (active)
GGGCAAAAUAUGAAAUACATT against Pate6	2.92 (active)
GGUGAAAUUCUGAAUGAAATT against Gatb	-0.0515
CCUUCUAAGAGAAAAACGUTT against Eps15	0.198
CGAAAUCAGAACCUGGGAATT against Hacd3	2.73 (active)
GCCAAGAGCACAUCUGCUATT against Suco	-1.65
CCCUUGGUUAUGGAGAAAGTT against Mcoln2	-0.0392
GCAUUACUUGAGCAAAACATT against Zfp654	-0.854
GGUUUCUUUCUCUGAGUUUTT against Man2a1	1.62
GUUCAUGUCUAUCCUGUCUTT against Hba-x	-2.45 (active)
CCCUCUACUACUGCAUCGUTT against Xkr7	1.74
GGGCUUCUUUGCCACACUUTT against Rho	0.761
GGAGACUGUGAUUGAGAUGTT against Rnf181	-0.401
GGACUGUCAGUACUGUCAATT against Agr3	0.445
GCAGACAUUGCACAAACCCTT against Ankrd10	0.355
GGGUUCAACACAGCCAAUGTT against Fam151a	0.987

Sequence	z-score
GGAGCAGAUAAUGUACAUATT against Cep112	2.32 (active)
CCAUUGAACAGCAGAUUGGTT against Atp7a	0.81
GGCUUAUUAUCAGGAAAUGTT against Plcz1	-1.32
GGAAUACAGAUUUUUCAGATT against Frmd6	-1.15
GGCACAUUGCUGAAGCCCATT against Aldoa	-2.42 (active)
GGUAAAGAAAUCCUUCAAATT against Syt6	2.1 (active)
GGAAAAAUGGUCUGUAAAATT against Adck2	0.508
GGGCACCACAGAAAGGAAUTT against Olfr376	-0.525
GCCCAUUGAGUUUGAUUCATT against Itgav	1.57
GGUUUCUGUUUUGUCACACTT against Slc22a13b	-0.535
CGCAUGAUAACUAGAGAAUTT against Slitrk3	-0.269
CGACCUGUGGGAAGAUAUUTT against Apoa5	-0.992
GGGAGCAACUGUGUCAAAUTT against Tspan10	1.06
GGCCUUCAGUCAAGCAUCATT against Myom1	0.906
GGGUCUCAAAGCAGUUUUUTT against Rhoj	3.99 (active)
GGGUUUUUUUAGAGAGAUUTT against Susd3	-2.11 (active)
GCGUAUUUGGUGUUAAAAATT against Iars	0.417
GGAGACAUGGCAUCCAAAUTT against Cnr1	3.14 (active)
GGGCCAGAGUCAGAAAAGGTT against Ebp	1.98
CGUGGUCUCGGACACUUUCTT against Hcn2	-0.096
GGAGGUUGAGGCUUCUAAGTT against Pacsin3	1.2
CGGGAAGUAAACAUUUCCATT against Rassf6	0.527
GGAAGUUGUAGGAGAAAACTT against Rnf214	-0.624
